# According to the antibiotic and cytotoxicity screens of Wong et al. (2023):
# In all, about 39,000 compounds went through this assay and about 3,300 (8.5%) were called active. The list comes from a sample in which actives are over-represented; it also holds similar structures and randomly drawn compounds.
# Test system: HepG2
# Test: cytotoxicity call (relative viability < 0.9)
# Settings: 10 µM
row,Structure (SMILES),cytotoxicity call
1,COc1cccnc1N,inactive
2,C[C@@H]1CO[C@]2(O[C@H]3C[C@H]4[C@H]5C[C@H](O[C@H]6O[C@@H](C)[C@@H](O)[C@@H](O[C@@H]7O[C@@H](C)[C@H](O)[C@@H](O)[C@H]7O)[C@@H]6O)[C@H]6C[C@@H](O)CC[C@]6(C)[C@@H]5CC[C@]4(C)[C@H]3[C@@H]2C)[C@@H](O)C1,inactive
3,COc1ccc(NC(=O)Nc2cccc3c2O[C@@H](CN(C)Cc2ccc(C(=O)Nc4ccccc4N)cc2)[C@@H](C)CN([C@@H](C)CO)C3=O)cc1,inactive
4,C[C@H](CO)N1C[C@H](C)[C@H](CN(C)C(=O)Nc2ccccc2)OCCCC[C@H](C)Oc2ccc(NC(=O)Nc3ccc(C(F)(F)F)cc3)cc2C1=O,inactive
5,C[C@H]1CCCCO[C@@H](CN(C)C(=O)CCC(F)(F)F)[C@@H](C)CN([C@@H](C)CO)C(=O)c2cc(NS(=O)(=O)c3ccccc3)ccc2O1,inactive
6,COc1ccc(S(=O)(=O)Nc2ccc3c(c2)C(=O)N([C@@H](C)CO)C[C@H](C)[C@@H](CN(C)C(=O)Nc2ccc(F)cc2)OCCCC[C@H](C)O3)cc1,active
7,C[C@H](CO)N1C[C@H](C)[C@H](CN(C)C(=O)Nc2ccc(C(F)(F)F)cc2)Oc2ccc(NC(=O)Nc3cccc4ccccc34)cc2CC1=O,inactive
8,C[C@@H]1CN([C@H](C)CO)C(=O)c2c(c3ccccc3n2C)-c2ccccc2CO[C@H]1CN(C)S(=O)(=O)c1ccc(Cl)cc1,inactive
9,C[C@@H]1CN([C@H](C)CO)C(=O)c2cc(NC(=O)Nc3ccccc3)ccc2O[C@H]1CN(C)Cc1ccc(C(F)(F)F)cc1,active
10,C[C@@H]1CN([C@H](C)CO)C(=O)c2cccc(NS(=O)(=O)c3ccc(F)cc3)c2O[C@H]1CN(C)C(=O)Nc1cccc2ccccc12,inactive
11,COCC(=O)Nc1ccc2c(c1)OC[C@@H](C)N(C(=O)CN1CCOCC1)C[C@@H](C)[C@H](OC)CN(C)C2=O,inactive
12,C[C@H](CO)N1C[C@H](C)[C@H](CN(C)C(=O)Nc2cccc3ccccc23)Oc2ncc(-c3cc4ccccc4o3)cc2C1=O,inactive
13,O=C(C[C@@H]1C/C=C/C[C@H](Cc2ccccc2)C(=O)N[C@H](c2ccccc2)COC1=O)NCc1ccc(Cl)cc1,active
14,CCOC(=O)[C@H]1C/C=C/C[C@H](C(=O)OCC)C(=O)O[C@H]2[C@@H](OC)O[C@H](CO)[C@@H](OC(=O)c3c(OC)cccc3OC)[C@@H]2OC1=O,inactive
15,C[C@H]1Cc2cc(S(=O)(=O)N(C)CC(=O)N3CCOCC3)ccc2N1C(=O)C1CC1,inactive
16,C[C@@H]1CN([C@@H](C)CO)C(=O)c2c(c3ccccc3n2C)-c2ccccc2CO[C@H]1CN(C)C(=O)Nc1cccc(C(F)(F)F)c1,active
17,CC(=O)Oc1cc(OC(C)=O)c2c(c1)O[C@H](c1ccc(OC(C)=O)c(OC(C)=O)c1)[C@H](OC(C)=O)C2,inactive
18,Cc1ccc2nc(CN)[nH]c2c1,inactive
19,C[C@@H]1CN([C@H](C)CO)C(=O)c2cc(NS(=O)(=O)c3ccc(F)cc3)ccc2O[C@@H](C)CCCCO[C@H]1CN(C)S(=O)(=O)c1ccc(Cl)cc1,inactive
20,C[C@@H](CN1CCCCC1)C(=O)NN,inactive
21,COc1ccc(NC(=O)Nc2ccc3c(c2)C(=O)N([C@H](C)CO)C[C@H](C)[C@H](CN(C)S(=O)(=O)c2ccc(C)cc2)OCCCC[C@H](C)O3)cc1,inactive
22,Nc1ncnc2c1c(I)cn2[C@H]1O[C@@H](CO)[C@@H](O)[C@@H]1O,active

row,Structure (SMILES),cytotoxicity call
1,C[C@H](CO)N1C[C@H](C)[C@@H](CN(C)S(=O)(=O)c2cn(C)cn2)Oc2ccc(NS(C)(=O)=O)cc2CC1=O,inactive
2,CCC(=O)NCc1nccc(N(C)C)n1,inactive
3,COc1ccccc1[C@@H](NC(=O)C1CCN(CCc2ccc(Br)cc2)CC1)c1ccccn1,inactive
4,CO[C@@H]1CN(C)C(=O)c2cc(NC(=O)NC(C)C)ccc2OC[C@@H](C)N(Cc2ccc(-c3ccccn3)cc2)C[C@H]1C,inactive
5,COc1ccc(NC(=O)N(C)C[C@@H]2OCCCC[C@@H](C)Oc3ccc(NC(=O)C4CCCCC4)cc3C(=O)N([C@H](C)CO)C[C@H]2C)cc1,inactive
6,COc1ccc(NC(=O)N(C)C[C@H]2OCCCC[C@H](C)Oc3ccc(NC(=O)C4CCCCC4)cc3C(=O)N([C@H](C)CO)C[C@H]2C)cc1,inactive
7,C[C@@H]1CCCCO[C@@H](CN(C)Cc2ccccc2)[C@@H](C)CN([C@@H](C)CO)C(=O)c2cc(NS(=O)(=O)c3ccccc3)ccc2O1,active
8,C[C@H](CO)N1C[C@H](C)[C@H](CN(C)S(=O)(=O)c2ccc(Cl)cc2)OCc2ccccc2-c2c(n(C)c3ccccc23)C1=O,active
9,C[C@H](CO)N1C[C@H](C)[C@H](CN(C)Cc2ccc(C(=O)Nc3ccccc3N)cc2)Oc2ccc(NS(=O)(=O)c3ccc(Cl)cc3)cc2C1=O,inactive
10,CC(C)(C)OC(=O)CC[C@@]12N=C(c3ccc(OCCCO)cc3)O[C@@H]1c1ccccc1CN(Cc1ccccc1)C2=O,active
11,C[C@H]1CN([C@@H](C)CO)C(=O)c2cccc(NC(=O)c3ccc(-c4nccs4)cc3)c2O[C@@H]1CN(C)C(=O)Nc1ccc(F)cc1,inactive
12,C[C@H](CO)N1C[C@H](C)[C@@H](CN(C)C(=O)c2cccc(F)c2)Oc2cc(C#CC3CC3)ccc2S1(=O)=O,inactive
13,COc1ccc(NC(=O)Nc2ccc3c(c2)C(=O)N([C@@H](C)CO)C[C@@H](C)[C@H](CN(C)Cc2ccc(C(F)(F)F)cc2)OCCCC[C@@H](C)O3)cc1,active
14,O[C@H]1CCN(c2nccs2)C1,inactive
15,CC(C)[C@H](NC=O)C(=O)OC[C@H](O)[C@H](O)[C@H](O)[C@H](O)COC(=O)[C@H](NC=O)C(C)C,inactive
16,CCCCCCCCc1ccc(-c2ccc(C(=O)O)cc2)cc1,inactive
17,CO[C@H](CN(C)C(=O)Nc1ccc(C(F)(F)F)cc1)[C@@H](C)CN(Cc1ccccc1Cl)[C@@H](C)CO,inactive
18,CCO[C@H]1[C@H]2CC[C@@H]1N(C(=O)N(C)C)CCO2,inactive
19,CCCCc1ccc(CC(=O)O)cc1,active
20,COc1ccc(NC(=O)N2C[C@H](O)COC[C@H]3O[C@@H](CC(=O)NC4Cc5ccccc5C4)CC[C@@H]32)cc1,inactive
21,CN(C)CC#Cc1ccc([C@H]2[C@@H](CO)N3CCCCN(C(=O)CN(C)C)C[C@@H]23)cc1,inactive
22,Nc1ncnc2[nH]cnc12,inactive

row,Structure (SMILES),cytotoxicity call
1,C[C@@H]1CCCCO[C@H](CN(C)S(=O)(=O)c2cccs2)[C@@H](C)CN([C@@H](C)CO)C(=O)c2cc(NS(=O)(=O)c3cn(C)cn3)ccc2O1,inactive
2,C[C@@H]1CN([C@@H](C)CO)C(=O)c2cc(NC(=O)CCC(F)(F)F)ccc2O[C@@H](C)CCCCO[C@H]1CN(C)S(=O)(=O)c1ccc(Cl)cc1,inactive
3,C[C@@H]1CN([C@@H](C)CO)C(=O)c2cc(NS(=O)(=O)c3ccc(Cl)cc3)ccc2O[C@@H](C)CCCCO[C@@H]1CN(C)C(=O)Nc1ccc(C(F)(F)F)cc1,inactive
4,C[C@H](CO)N1C[C@H](C)[C@H](CN(C)S(=O)(=O)c2cn(C)cn2)Oc2ccc(NC(=O)NC3CCCCC3)cc2CC1=O,inactive
5,Cc1ccc(S(=O)(=O)N(C)C[C@H]2OCCCC[C@@H](C)Oc3ccc(NS(=O)(=O)c4ccc(F)cc4)cc3C(=O)N([C@H](C)CO)C[C@H]2C)cc1,inactive
6,COc1ccc2c3c([nH]c2c1)[C@@H](CO)N(CC1CCOCC1)C[C@]13CCN(CC1)C(=O)C1CCOCC1,inactive
7,COc1ccc(CN(C)C[C@H]2OCCCC[C@H](C)Oc3ccc(NC(=O)Nc4ccccc4)cc3C(=O)N([C@@H](C)CO)C[C@@H]2C)cc1,inactive
8,C[C@@H]1CN([C@H](C)CO)S(=O)(=O)c2ccc(C#CC3CCCC3)cc2O[C@H]1CN(C)Cc1cncnc1,inactive
9,O=C(/C=C/c1cccc(-c2cn(-c3ccc(C[C@H]4C(=O)O[C@@H](Cc5ccccc5)[C@H]5[C@@H]6C=CCCC=C6CN54)cc3)nn2)c1)NO,inactive
10,O=C(O)C1CCOCC1,inactive
11,C[C@@H]1CN([C@H](C)CO)C(=O)c2cc(NC(=O)Nc3ccc(F)cc3)ccc2O[C@@H](C)CCCCO[C@@H]1CN(C)S(=O)(=O)c1ccc(Cl)cc1,inactive
12,CC(C)NC(=O)Nc1ccc2c(c1)CC(=O)N([C@H](C)CO)C[C@@H](C)[C@H](CN(C)Cc1ccc(Oc3ccccc3)cc1)O2,inactive
13,C[C@H](CO)N1C[C@H](C)[C@H](CN(C)S(=O)(=O)c2ccc(F)cc2)Oc2ccc(NC(=O)Cn3cnnn3)cc2C1=O,inactive
14,C[C@H]1CN([C@@H](C)CO)C(=O)CCCn2nncc2CO[C@H]1CN(C)C(=O)Nc1ccccc1C(F)(F)F,active
15,C[C@@H]1CN([C@@H](C)CO)C(=O)c2cc(NS(=O)(=O)c3ccc(Cl)cc3)ccc2O[C@@H](C)CCCCO[C@H]1CN(C)S(=O)(=O)c1ccc(Cl)cc1,inactive
16,Cc1cn(-c2cc(NC(=O)c3ccc(C)c(Nc4nccc(-c5cccnc5)n4)c3)cc(C(F)(F)F)c2)cn1,active
17,Cc1noc(C)c1S(=O)(=O)Nc1ccc2c(c1)CC(=O)N([C@@H](C)CO)C[C@H](C)[C@@H](CN(C)C(=O)Nc1ccccc1)O2,inactive
18,CCCNC(=O)N1C[C@]2(CN(C2)S(=O)(=O)c2ccccc2)c2c(n(c3cc(ccc23)OC)C)[C@H]1CO,active
19,C[C@H](CO)N1C[C@H](C)[C@H](CN(C)C(=O)c2cccnc2)Oc2ncc(-c3ccc(C(=O)N(C)C)cc3)cc2C1=O,inactive
20,NC(=O)C1CCN(C(=O)c2ccco2)CC1,inactive
21,COc1cccc(-c2ccc3c(c2)O[C@@H](CN(C)C(=O)C2CCC2)[C@@H](C)CN([C@H](C)CO)S3(=O)=O)c1,inactive
